Data from the supplement of paper PMC3334620.
The full ranking holds about 33,000 sequences; the median of “E-score (-0.5 to 0.5)” is about -0.0034, and the highest 2% start at about 0.25. What follows is part of a selection rich in the highest values, with near analogues and random picks from the rest.

molecular target: T1, Yap3 (UniProt P38749); test: PBM E-score (8-mer binding enrichment) (E-score (-0.5 to 0.5)); higher = stronger / more preferred TF binding; conditions: protein concentration: 100 nM; construct: GST-full length
T1 sequence: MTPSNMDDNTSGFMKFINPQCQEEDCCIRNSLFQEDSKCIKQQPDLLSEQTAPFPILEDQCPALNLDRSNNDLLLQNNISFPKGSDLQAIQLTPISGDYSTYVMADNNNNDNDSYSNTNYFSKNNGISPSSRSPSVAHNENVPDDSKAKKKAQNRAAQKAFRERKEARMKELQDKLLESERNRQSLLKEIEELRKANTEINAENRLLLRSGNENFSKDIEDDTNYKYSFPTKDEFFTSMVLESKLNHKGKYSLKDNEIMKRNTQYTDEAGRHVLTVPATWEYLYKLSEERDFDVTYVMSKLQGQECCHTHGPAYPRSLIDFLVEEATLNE
Procedure: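 Universal 'all 10-mer' protein binding microarrays (Agilent AMADID 015681) probed with GST-tagged S. cerevisiae TFs (full-length or DBD) made by in vitro transcription/translation (PURExpress), about 100-200 nM. Bound TF was detected with fluorescent anti-GST. Each ungapped 8-mer (which stands for itself and its reverse complement) is scored by the PBM enrichment score (E-score), a modified Wilcoxon-Mann-Whitney statistic from -0.5 to +0.5, computed with the Universal PBM Analysis Suite. Scale: above 0.35 generally sequence-specific binding.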

Sequence	PBM E-score
GTTATAAA	0.283
CTTACGTA	0.349
AGATCGCG	0.0544
TGTAGAAA	0.0253
ATGCGCCG	0.00281
AAAACTAA	0.298
CTCTAATC	-0.0693
ACTTATGC	0.0843
AGCCTCAT	-0.158
ACGTAAAA	0.198
CCTATTAC	0.176
GAGATACA	0.167
AGACGTCA	-0.0966
CCTCAAAC	0.0235
TGAGTAAA	0.161
TACATGTA	0.255
ATAGCGTG	-0.00896
TTCTGAAA	0.145
GCATAACA	0.157
AACGGATT	0.233
CAGTGAAC	0.161
TATTATAA	0.281

Sequence	PBM E-score
CCAATGAG	-0.0674
CCTGGTGC	-0.102
AAAAAACG	0.315
ACTCTGCC	-0.104
ATAATTCG	0.242
CAATTAGC	0.085
GTAGGGAA	0.0975
TAATAATA	0.373
CTAGTATC	0.0604
ACTTACGC	0.122
CACTGAAA	0.0595
AAATTATC	0.251
AACAAATA	0.25
CTACTCTA	0.148
CATAATTC	0.23
ATAATTAC	0.333
ATGAGAAA	0.181
AAGCGCTT	0.321
CTTTTGCA	0.227
GCTCGCGA	0.109
GGTTAATA	0.0683
AATTACTG	0.218

Sequence	PBM E-score
CGTAATGA	0.241
TAACACTA	0.245
ACACCATA	0.164
CTGTGAAA	0.264
TCCTACAA	0.0495
ACATTACT	0.213
CGTTGAAC	-0.07
AGTGAGTA	0.271
ATCAATTG	0.159
CCATGAGG	-0.0244
GATTACTA	0.225
AATATGAT	0.279
AATGATAG	0.172
ACATTACG	0.286
CAAGACAA	0.0625
ATTTAAGG	0.0621
ATAAAACG	0.206
AATGTGAT	0.232
GATGAATA	0.242
CAGGCAAG	-0.0287
GTCAAAGA	-0.0517
AAGTGTTA	0.112

Sequence	PBM E-score
CACATTGC	0.0928
TCTGGCCA	-0.0631
ACATAACC	0.0973
ATATATGA	0.185
AGTCAGGG	-0.185
CAGAAACC	0.0742
CCAGGGAA	-0.188
GTTATAGA	0.0873
ATTTAATG	0.282
ATGGTATG	0.00998
CCTTTGTA	-0.135
CACGCGAA	-0.0244
TATAAAAA	0.265
GTAAATAA	0.267
GAATTATA	0.237
GAGAGCGA	-0.166
TAATGATA	0.239
CTAAATAC	0.0333
CCTTAGCC	-0.0133
CCTCAGGC	-0.249
TAAAATAA	0.0792
